# In PubChem BioAssay (EPA / NIEHS):
# Results filed as inconclusive are left out. Active and inactive are the calls of the source. The calls were made as follows, unless noted: active = hit-call score of the fitted dose curve at least 0.9, where 1 is the maximum; inconclusive = response in the unintended direction; inactive = score below 0.9.
# Tests used:
# [1] = read-out: glucuronosyltransferase (UGT1A1), UGT1A1 (gene 54658); assay: CLD_UGT1A1_6hr: CellzDirect (CLD) Gene Expression Assay for glucuronosyltransferase (UGT1A1) at 6 hours (AID 2283672)
# Outline: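 Primary human hepatocytes from two donor preparations, dosed with fresh solutions in 0.2% DMSO, harvested at 6 h. UGT1A1 mRNA measured by qNPA chemiluminescence; induction fitted upward versus DMSO.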
# [2] = CLD_ACTIN_6hr: CellzDirect (CLD) Gene Expression Assay for Baseline Control (Actin) at 6 hours (AID 2283676);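 also: active means increased actin mRNA relative to DMSO vehicle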
# Outline: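 Primary human hepatocytes dosed with fresh chemical solutions (vehicle 0.2% DMSO), harvested at 6 h. Actin mRNA quantified by quantitative nuclease protection assay with chemiluminescent read-out, as background control relative to DMSO.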
# [3] = read-out: Cytochrome P450 2B6 (Homo sapiens) (UniProt P20813); assay: CLD_CYP2B6_6hr: CellzDirect (CLD) Gene Expression Assay for xenobiotic metabolism (CYP2B6) at 6 hours (AID 2283677);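 also: actives raise CYP2B6 transcript above DMSO baseline so AC50 marks an inducer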
# Outline: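 Primary human hepatocytes dosed with chemicals at multiple concentrations, vehicle 0.2% DMSO; CYP2B6 mRNA induction measured 6 h after dosing by quantitative nuclease protection assay with chemiluminescence, gain of signal fitted relative to DMSO.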
# [4] = CCTE_Padilla_ZF_144hpf_TERATOSCORE: (Legacy) CCTE's 144 Hour Post-fertilization zebrafish Assay Teratoscore, Padilla Lab (AID 2283679; active = hit-call score of the fitted dose curve at least 0.9, where 1 is the maximum; inactive = score below 0.9;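 as to AC50: zebrafish embryos with chorions exposed by immersion from 6-8 hpf to 5 dpf with daily renewal; teratogenicity score from eye scoring of death hatching and malformations at 144 hpf; higher score means more developmental defects relative to DMSO baseline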)
# Outline: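 Larvae scored by eye at 144 hpf for death, hatching and malformations after a day in clean Hanks'. Before that, daily-renewed exposure at 80 uM (0.4% DMSO, 26C) from roughly 6-8 hpf through 5 dpf, 4 embryos per chemical.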
# [5] = read-out: Cytochrome P450 3A4 (Homo sapiens) (UniProt P08684); assay: CLD_CYP3A4_6hr: CellzDirect (CLD) Gene Expression Assay for xenobiotic metabolism (CYP3A4) at 6 hours (AID 2283680)
# Outline: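 Primary human hepatocytes (two donor preparations) dosed; CYP3A4 mRNA harvested at 6 h and quantified by qNPA chemiluminescence. Gain of signal fitted against 0.2% DMSO vehicle; cytotoxicity flagged by phase-contrast morphology.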
# [6] = read-out: Glyceraldehyde-3-phosphate dehydrogenase (Homo sapiens) (UniProt P04406); assay: CLD_GAPDH_6hr: CellzDirect (CLD) Gene Expression Assay for Baseline Control (Glyceraldehyde 3-phosphate dehydrogenase) at 6 hours (AID 2283681);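 also: active means increased signal relative to DMSO vehicle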
# Outline: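 Primary human hepatocytes from two donor preparations, dosed at multiple concentrations with 0.2% DMSO vehicle; GAPDH mRNA measured 6 h after dosing by chemiluminescent quantitative nuclease protection assay (qNPA) on denatured lysates. Serves as background control; cytotoxicity annotated by morphology.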
# [7] = read-out: ABC Transporter (ABCB11), ABCB11 (gene 8647); assay: CLD_ABCB11_6hr: CellzDirect (CLD) Gene Expression Assay for ABC Transporter (ABCB11) at 6 hours (AID 2283675);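 also: hits raise ABCB11 mRNA level so AC50 marks induction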
# Outline: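 Human primary hepatocytes (two donor preparations) given fresh chemical daily at multiple concentrations, vehicle 0.2% DMSO. ABCB11 mRNA induction measured 6 h after dosing by qNPA chemiluminescence versus DMSO; cytotoxicity annotated from morphology.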
# [8] = read-out: Cytochrome P450 2C19 (Homo sapiens) (UniProt P33261); assay: CLD_CYP2C19_6hr: CellzDirect (CLD) Gene Expression Assay for xenobiotic metabolism (CYP2C19) at 6 hours (AID 2283678)
# Outline: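 Primary human hepatocytes from two donor preparations were dosed daily, with 0.2% DMSO as vehicle, and harvested 6 h after dosing. CYP2C19 mRNA induction was measured by qNPA chemiluminescence and fitted as gain of signal against DMSO.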
# [9] = read-out: xenobiotic metabolism (CYP1A1), CYP1A1 (gene 1543); assay: CLD_CYP1A1_24hr: CellzDirect (CLD) Gene Expression Assay for xenobiotic metabolism (CYP1A1) at 24 hours (AID 2283673);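 also: CYP1A1 mRNA level by quantitative nuclease protection with chemiluminescence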
# Outline: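 Primary human hepatocytes dosed daily with fresh solutions in 0.2% DMSO vehicle. mRNA measured at 24 h by quantitative nuclease protection assay with chemiluminescence; gain-of-signal fit versus DMSO, with morphology-based cytotoxicity flags.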
# [10] = read-out: Cytochrome P450 (CYP24A1_1), CYP24A1 (gene 1591); assay: LTEA_HepaRG_CYP24A1_1: Life Technologies and Expression Analysis (LTEA) Assay for Cytochrome P450 (CYP24A1_1) using HepaRG (AID 2283671; active = hit-call score of the fitted dose curve at least 0.9, where 1 is the maximum; inactive = score below 0.9); details: mRNA level, 48 h; actives raise or lower the signal
# Outline: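 Differentiated human HepaRG cells in serum-free induction medium, exposed 48 h in duplicate to eight half-log concentrations from 100 uM top, 0.5% DMSO. Transcript measured by TaqMan qRT-PCR, normalised to ACTB, GAPDH, POLR2A; bidirectional fitting versus DMSO.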
# Chain of Cytochrome P450 3A4 (Homo sapiens) (P08684 whole entry, looked up): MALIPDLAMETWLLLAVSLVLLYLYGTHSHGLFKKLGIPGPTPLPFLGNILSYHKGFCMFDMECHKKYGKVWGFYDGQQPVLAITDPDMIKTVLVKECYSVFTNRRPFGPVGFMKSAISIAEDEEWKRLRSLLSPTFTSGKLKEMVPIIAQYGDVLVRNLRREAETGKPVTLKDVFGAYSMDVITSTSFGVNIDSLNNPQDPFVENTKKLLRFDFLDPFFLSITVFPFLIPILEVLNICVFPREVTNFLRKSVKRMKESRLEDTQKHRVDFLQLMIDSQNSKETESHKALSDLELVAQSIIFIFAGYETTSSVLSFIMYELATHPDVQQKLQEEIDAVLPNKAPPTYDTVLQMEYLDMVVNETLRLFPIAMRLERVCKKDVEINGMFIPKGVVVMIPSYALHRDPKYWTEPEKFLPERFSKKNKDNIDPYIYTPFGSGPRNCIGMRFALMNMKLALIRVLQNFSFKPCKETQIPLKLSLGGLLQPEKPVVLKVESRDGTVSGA
# Chain of Cytochrome P450 2C19 (Homo sapiens) (P33261 whole entry, looked up): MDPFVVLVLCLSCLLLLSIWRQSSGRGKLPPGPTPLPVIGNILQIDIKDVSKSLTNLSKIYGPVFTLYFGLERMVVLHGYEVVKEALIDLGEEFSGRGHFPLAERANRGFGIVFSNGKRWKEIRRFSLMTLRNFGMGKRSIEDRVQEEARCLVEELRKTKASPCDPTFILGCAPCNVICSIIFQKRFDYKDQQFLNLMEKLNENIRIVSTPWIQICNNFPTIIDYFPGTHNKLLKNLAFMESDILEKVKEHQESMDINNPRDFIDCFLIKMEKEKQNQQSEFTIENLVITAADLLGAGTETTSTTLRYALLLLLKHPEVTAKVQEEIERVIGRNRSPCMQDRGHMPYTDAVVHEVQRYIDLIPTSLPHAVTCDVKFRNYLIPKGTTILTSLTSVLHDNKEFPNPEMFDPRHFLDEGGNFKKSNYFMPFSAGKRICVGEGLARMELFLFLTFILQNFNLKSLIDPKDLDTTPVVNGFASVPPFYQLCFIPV
# Chain of Glyceraldehyde-3-phosphate dehydrogenase (Homo sapiens) (P04406 whole entry, looked up): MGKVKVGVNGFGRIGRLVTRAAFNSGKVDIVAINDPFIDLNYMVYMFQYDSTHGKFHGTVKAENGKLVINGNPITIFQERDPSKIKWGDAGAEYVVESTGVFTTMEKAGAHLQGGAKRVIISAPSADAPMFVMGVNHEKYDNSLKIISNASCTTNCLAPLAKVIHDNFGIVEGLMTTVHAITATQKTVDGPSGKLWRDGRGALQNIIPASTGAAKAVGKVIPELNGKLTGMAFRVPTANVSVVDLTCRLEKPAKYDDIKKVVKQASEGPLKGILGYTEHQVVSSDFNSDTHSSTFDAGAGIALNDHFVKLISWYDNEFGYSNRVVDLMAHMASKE
smiles,measurement,setting,value
CCCCOCN(C(=O)CCl)c1c(CC)cccc1CC,outcome,[1],inactive
same,outcome,[2],inactive
same,AC50,[3],2.29 µM (active)
same,AC50,[4],5.42 µM (active)
same,outcome,[5],inactive
same,outcome,[6],inactive
CCNP(=S)(OC)O/C(C)=C/C(=O)OC(C)C (stereo unspecified),outcome,[1],inactive
same,outcome,[7],inactive
same,AC50,[3],0.84 µM (active)
same,AC50,[4],40.6 µM (active)
same,AC50,[5],1.9 µM (active)
same,outcome,[6],inactive
CCOc1nc(C(Cl)(Cl)Cl)ns1,outcome,[1],inactive
same,outcome,[7],inactive
same,outcome,[8],inactive
same,outcome,[4],inactive
same,outcome,[5],inactive
same,outcome,[6],inactive
CC(C)NC(=O)N1CC(=O)N(c2cc(Cl)cc(Cl)c2)C1=O,outcome,[1],inactive
same,AC50,[3],20 µM (active)
same,AC50,[4],74.4 µM (active)
same,outcome,[5],inactive
same,outcome,[6],inactive
Nc1c(Cl)c(F)nc(OCC(=O)O)c1Cl,outcome,[9],inactive
same,outcome,[7],inactive
same,outcome,[4],inactive
same,outcome,[6],inactive
CCCCC(C#N)(Cn1cncn1)c1ccc(Cl)cc1 (stereo unspecified),outcome,[10],inactive
same,AC50,[9],35.3 µM (active)
same,outcome,[8],inactive
same,AC50,[4],62.6 µM (active)
same,AC50,[5],2.99 µM (active)
COC(=O)NC(=S)Nc1ccccc1NC(=S)NC(=O)OC,AC50,[3],4.73 µM (active)
same,outcome,[8],inactive
same,AC50,[4],0.486 µM (active)
same,outcome,[5],inactive
CCOc1cc(C(C)(C)C)ccc1C1COC(c2c(F)cccc2F)=N1 (stereo unspecified),outcome,[7],inactive
same,AC50,[4],1.9 µM (active)
same,AC50,[5],4.26 µM (active)
same,outcome,[6],inactive
Cc1ccc(N=CN(C)C=Nc2ccc(C)cc2C)c(C)c1,outcome,[2],inactive
same,outcome,[8],inactive
same,AC50,[4],27.5 µM (active)
same,outcome,[6],inactive
COc1cc(Cl)c(OC)cc1Cl,outcome,[7],inactive
same,AC50,[3],0.618 µM (active)
same,outcome,[5],inactive
N#Cc1c[nH]cc1-c1cccc2c1OC(F)(F)O2,AC50,[3],5.4 µM (active)
same,AC50,[4],4.19 µM (active)
CCCN(CC)CC1COC2(CCC(C(C)(C)C)CC2)O1 (stereo unspecified),AC50,[4],62.9 µM (active)
same,outcome,[5],inactive
Cc1cc(C)nc(Nc2ccccc2)n1,outcome,[4],inactive
same,outcome,[5],inactive
COC(=O)N(C(=O)N1CO[C@@]2(C(=O)OC)Cc3cc(Cl)ccc3C2=N1)c1ccc(OC(F)(F)F)cc1,outcome,[7],inactive
same,AC50,[4],1.57 µM (active)
same,AC50,[5],1.21 µM (active)
same,outcome,[6],inactive
CCN(CC)C(=O)C(C)Oc1cccc2ccccc12 (stereo unspecified),outcome,[9],inactive
same,outcome,[4],inactive
COc1cc(OC)nc(NC(=O)NS(=O)(=O)c2ncccc2OCC(F)(F)F)n1,outcome,[7],inactive
same,outcome,[3],inactive
same,outcome,[8],inactive
same,outcome,[4],inactive
Cc1c(COC(=O)[C@@H]2[C@H](/C=C(\Cl)C(F)(F)F)C2(C)C)cccc1-c1ccccc1,AC50,[3],4.27 µM (active)
same,AC50,[4],0.623 µM (active)
same,AC50,[5],3.44 µM (active)
CC1(C)C(C=C(Cl)Cl)C1C(=O)OC(C#N)c1cccc(Oc2ccccc2)c1 (stereo unspecified),AC50,[9],8.15 µM (active)
same,AC50,[4],0.284 µM (active)
Nc1cnn(-c2ccccc2)c(=O)c1Cl,outcome,[3],inactive
same,outcome,[4],inactive
CCSC(=O)N1CCCCCC1,AC50,[3],2.28 µM (active)
same,outcome,[4],inactive
same,outcome,[5],inactive
CNC(=O)N(C)c1nnc(C(C)(C)C)s1,outcome,[9],inactive
same,outcome,[8],inactive
same,outcome,[4],inactive
same,outcome,[5],inactive
COP(=O)(OC)O/C(C)=C/C(=O)N(C)C,outcome,[7],inactive
same,outcome,[8],inactive
same,outcome,[4],inactive
same,outcome,[6],inactive
